This is an account of results in paper PMC11062922 (Nature Chemical Biology, 2023).

Common to all, as to parameters: species or system human, MV4-11 + K-562 + COLO205 + SK-N-BE2 + OVCAR-8
The subject of one assay is CSNK1D. To be noted: read-out: apparent Kd, n = 1.
The test system of a further assay is AURKA. To be noted: read-out: apparent Kd, compound concentrations: 100 nM and 1000 nM (sheet 'Samples'), n = 1.
In another assay the test system is BCR. To be noted: read-out: apparent Kd, n = 1.
A further assay relates to ATM. To be noted: read-out: apparent Kd, compound concentrations: 100 nM and 1000 nM (sheet 'Samples'), n = 1.
The next assay concerns EPHA4. To be noted: read-out: apparent Kd, n = 1.
The next assay relates to EPHA5. To be noted: read-out: apparent Kd, n = 1.
The test system of another assay is EPHB2. To be noted: read-out: apparent Kd, n = 1.
A further assay concerns EPHB4. To be noted: read-out: apparent Kd, n = 1.
Another assay has as its system PRKACA. To be noted: read-out: apparent Kd; compound concentrations: 100 nM and 1000 nM (sheet 'Samples'), CATDS: 2.4809932188679999E-2; n = 1.
For another assay, the system named is PRKACB. To be noted: read-out: apparent Kd; compound concentrations: 100 nM and 1000 nM (sheet 'Samples'), CATDS: 1.9106655898432998E-2; n = 1.
The next assay deals with TNK1. To be noted: read-out: apparent Kd, n = 1.
The next assay concerns TNK2. To be noted: read-out: apparent Kd, n = 1.
A further assay has as its system MAPK10. To be noted: read-out: apparent Kd, n = 1.
A further assay concerns MAPK9. To be noted: read-out: apparent Kd, n = 1.
The test system of another assay is CAMKK2. To be noted: read-out: apparent Kd; compound concentrations:100 nM and 1000 nM (sheet 'Samples'); n = 1.
The subject of a further assay is CHEK1. To be noted: read-out: apparent Kd, n = 1.
The test system of the next assay is PRKAG2. To be noted: read-out: apparent Kd, n = 1.
A further assay deals with CDK16. To be noted: read-out: apparent Kd, n = 1.
A further assay deals with STK4. To be noted: read-out: apparent Kd, compound concentrations: 100 nM and 1000 nM (sheet 'Samples'), n = 1.
For a further assay, the system named is MARK3. To be noted: read-out: apparent Kd; compound concentrations: 100 nM and 1000 nM (sheet 'Samples'), CATDS: 1.24991581563988E-2; n = 1.
[1] abbreviates: compound concentrations:100 nM and 1000 nM (sheet 'Samples').

SMILES strings stand for the structures. Read-outs that look alike come from different tables or passages of the source.

On to `Cl.ON=C1CCc2cc(-c3nc(C4CCNCC4)[nH]c3-c3ccncc3)ccc21` [SB-614067-R], for which, in the assay with CSNK1D (setting [1]), the potency estimated from few doses was 436 nM.

Regarding `Cc1ccc(Nc2ccnc(Nc3ccc4c(c3)CS(=O)(=O)C4)n2)cc1O.Cl` [GW579362A], the potency estimated from few doses was 393 nM with AURKA (CATDS: 4.77260985286359E-2); 428 nM with BCR (compound concentrations: 100 nM and 1000 nM (sheet 'Samples'), CATDS: 4.5785194143174703E-2).

As for `CN(c1ccc(NC(=O)Nc2cccc(Cl)c2)cc1)c1ccnc(N)n1.Cl` [GW830707A], the potency estimated from few doses in the assay on ATM (CATDS: 7.3316367539925598E-2) is 4.81 nM; in the assay with AURKA (CATDS: 1.10158492855777E-2), 1100 nM; in the assay on BCR (compound concentrations: 100 nM and 1000 nM (sheet 'Samples'), CATDS: 2.64796261985909E-2), 26.5 nM; with EPHA4 (compound concentrations: 100 nM and 1000 nM (sheet 'Samples'), CATDS: 2.6652421745355599E-2), 26.2 nM; in the assay on EPHA5 (compound concentrations: 100 nM and 1000 nM (sheet 'Samples'), CATDS: 2.89918726046417E-2), 22 nM; in the assay with EPHB2 (compound concentrations: 100 nM and 1000 nM (sheet 'Samples'), CATDS: 3.95108410825031E-2), 12.4 nM. Also, the potency estimated from few doses is 6.3 nM in the assay with EPHB4 (compound concentrations: 100 nM and 1000 nM (sheet 'Samples'), CATDS: 6.0687941062208699E-2); 30.7 nM in the assay on PRKACA; 60.7 nM in the assay on PRKACB; 3.01 nM in the assay on TNK1 (compound concentrations: 100 nM and 1000 nM (sheet 'Samples'), CATDS: 0.104039802479183); 13.5 nM in the assay with TNK2 (compound concentrations: 100 nM and 1000 nM (sheet 'Samples'), CATDS: 3.7589632297420301E-2).

For the compound `COc1cccc2c(-c3ccncc3)c(-c3ccc(F)cc3)nn12` [GW468513X], the potency estimated from few doses in the assay with CSNK1D (compound concentrations: 100 nM and 1000 nM (sheet 'Samples'), CATDS: 0.14597424406190301) is 52 nM; in the assay with MAPK10 (compound concentrations: 100 nM and 1000 nM (sheet 'Samples'), CATDS: 5.7634861461912698E-2) it was 346 nM; with MAPK9 (compound concentrations: 100 nM and 1000 nM (sheet 'Samples'), CATDS: 6.8874136988771595E-2), 218 nM.

Turning to `CN(c1ccc(NC(=O)NCCN2CCOCC2)cc1)c1ccnc(Nc2ccc(CS(C)(=O)=O)cc2)n1.Cl` [GW830365A], the potency estimated from few doses is 444 nM with AURKA (CATDS: 7.5652675544933198E-2); 792 nM in the assay with TNK1 (compound concentrations: 100 nM and 1000 nM (sheet 'Samples'), CATDS: 5.9117233589801498E-2).

`CC(=O)N[C@@H](Cc1ccc(OP(=O)(O)O)cc1)C(=O)N[C@H]1CCC(=O)N2CCC[C@@H](C(=O)NCc3ccc(Cl)cc3)N2C1=O` [RO0325308-000]: the potency estimated from few doses in the assay with BCR (setting [1]) is 604 nM; in the assay with CAMKK2 it was 1320 nM; in the assay with CHEK1 (setting [1]) it was 1950 nM; in the assay with EPHA4 (setting [1]), 843 nM; in the assay with EPHA5 (setting [1]) it was 770 nM; in the assay on EPHB2 (setting [1]), 56.3 nM. Further, the potency estimated from few doses is 59.9 nM with EPHB4 (setting [1]), 570 nM in the assay on PRKAG2 (setting [1]), 468 nM in the assay on TNK1 (setting [1]) and 51.7 nM with TNK2 (setting [1]).

As to `CN(C)CC(O)COc1ccc(Nc2nccc(-c3cnn4nc(N5CCOCC5)ccc34)n2)cc1` (stereo not drawn) [GW767488X], the results for the potency estimated from few doses in the assay on CDK16 (setting [1]), in the assay with MAPK10 (setting [1]) and with MAPK9 (setting [1]) were 262 nM, 107 nM and 134 nM, respectively.

Regarding `FC(F)(F)c1ccc(-c2ncn(CCCN3CCOCC3)c2-c2ccncc2)cc1` [SB-217780], the potency estimated from few doses in the assay on STK4 (CATDS: 0.215555066939567) was 1540 nM.

On to `c1cnn2ncc(-c3ccnc(Nc4ccc5c(c4)OCCO5)n3)c2c1` [GW806290X], for which the potency estimated from few doses in the assay with CDK16 (compound concentrations: 100 nM and 1000 nM (sheet 'Samples'), CATDS: 2.45493373786023E-2) was 989 nM; in the assay on CSNK1D (compound concentrations: 100 nM and 1000 nM (sheet 'Samples'), CATDS: 2.68711493268559E-2), 761 nM; with MAPK10 (compound concentrations: 100 nM and 1000 nM (sheet 'Samples'), CATDS: 2.29064571505532E-2), 1230 nM; with MAPK9 (compound concentrations: 100 nM and 1000 nM (sheet 'Samples'), CATDS: 2.34417692705663E-2), 1140 nM.

As to `O=C(O)C(F)(F)F.O=c1[nH]ccc2nc(N[C@@H]3CCNC3)nc(Nc3ccc4c(c3)S(=O)(=O)CC4)c12` [GSK2181306A], the potency estimated from few doses is 620 nM with CDK16 (compound concentrations: 100 nM and 1000 nM (sheet 'Samples'), CATDS: 1.11902252687631E-2); 672 nM in the assay on CHEK1 (compound concentrations: 100 nM and 1000 nM (sheet 'Samples'), CATDS: 1.0862390298074001E-2); 1080 nM in the assay on CSNK1D (compound concentrations: 100 nM and 1000 nM (sheet 'Samples'), CATDS: 9.27581508882039E-3); 470 nM in the assay with MARK3; 504 nM in the assay on PRKAG2 (compound concentrations: 100 nM and 1000 nM (sheet 'Samples'), CATDS: 1.2141088500549201E-2); 175 nM in the assay on STK4 (CATDS: 2.0109118463760199E-2).

For `CCn1c(-c2cccnc2O)nc2cnccc21` [SB-736715], the potency estimated from few doses in the assay with ATM (CATDS: 6.3051453748071404E-2) was 146 nM; in the assay on CDK16 (compound concentrations: 100 nM and 1000 nM (sheet 'Samples'), CATDS: 1.2342830833646699E-2), 2030 nM; in the assay with MAPK9 (compound concentrations: 100 nM and 1000 nM (sheet 'Samples'), CATDS: 1.25360352526476E-2) it was 1950 nM; in the assay on PRKAG2 (compound concentrations: 100 nM and 1000 nM (sheet 'Samples'), CATDS: 1.6059828940045699E-2), 1130 nM; in the assay with STK4 (CATDS: 1.39715497774644E-2) it was 1510 nM.
